Values without a mark were called inactive. Active and inactive are the calls of the source. Cut-off read from the data, not from the text of the source, unless noted: active = inhibition above about 44%; inactive = the rest.
Columns and labels:
[1] = StAR promoter reporter inhibitors, counter-screen for LRH-1 inverse agonist project, cell-based, luminescence, high throughput (AID 651611; in the data active = inhibition above about 28%); conditions: StAR promoter luciferase reporter counterscreen, at 3.6 µM, stronger effect = higher value
[2] = target: Nuclear receptor subfamily 5 group A member 2 (Homo sapiens) (UniProt O00482); experiment: LRH-1 (NR5A2) inverse agonists, retest, confirmation, cell-based, luminescence (AID 651613; in the data active = inhibition above about 42%;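 note: HEK293T cells co-transfected with LRH-1 and StAR promoter luciferase reporter; 0% = vehicle wells and 100% = parental cells lacking receptor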); conditions: cell-based LRH-1 luciferase reporter, inverse agonism; at 3.6 µM; stronger effect = higher value
[3] = target: Steroidogenic factor 1 (Homo sapiens) (UniProt Q13285); experiment: SF1 (NR5A1) inverse agonists, counter-screen for LRH-1 inverse agonist project, cell-based, luminescence, high throughput (AID 651614); conditions: cell-based SF1 luciferase reporter, at 3.6 µM, stronger effect = higher value;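 note: cells cotransfected with StAR promoter reporter and SF1 expression vector; 0% = vehicle on cells with receptor and 100% = vehicle on cells lacking receptor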
[4] = VP16 transactivation reporter inhibitors, counter-screen for LRH-1 inverse agonist project, cell-based, luminescence, high throughput (AID 651615; in the data active = inhibition above about 33%); conditions: Gal4-VP16 luciferase reporter cells, at 3.6 µM, stronger effect = higher value

Sequence of Nuclear receptor subfamily 5 group A member 2 (Homo sapiens) (O00482 whole entry, looked up): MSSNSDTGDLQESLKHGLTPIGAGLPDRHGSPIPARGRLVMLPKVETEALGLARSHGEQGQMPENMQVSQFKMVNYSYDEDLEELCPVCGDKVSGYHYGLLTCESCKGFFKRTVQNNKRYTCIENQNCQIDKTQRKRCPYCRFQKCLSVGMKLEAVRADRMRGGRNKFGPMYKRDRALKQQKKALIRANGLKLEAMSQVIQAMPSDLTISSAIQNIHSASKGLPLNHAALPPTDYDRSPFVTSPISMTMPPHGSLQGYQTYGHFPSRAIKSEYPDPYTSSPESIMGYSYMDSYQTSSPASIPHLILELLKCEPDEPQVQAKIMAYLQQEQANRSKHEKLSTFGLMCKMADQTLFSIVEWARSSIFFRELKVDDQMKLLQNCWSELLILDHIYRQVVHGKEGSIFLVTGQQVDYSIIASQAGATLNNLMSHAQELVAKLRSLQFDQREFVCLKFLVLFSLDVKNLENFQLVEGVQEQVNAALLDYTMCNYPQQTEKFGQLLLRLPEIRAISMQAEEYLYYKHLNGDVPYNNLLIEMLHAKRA
Sequence of Steroidogenic factor 1 (Homo sapiens) (Q13285 whole entry, looked up, the tested form may be a part): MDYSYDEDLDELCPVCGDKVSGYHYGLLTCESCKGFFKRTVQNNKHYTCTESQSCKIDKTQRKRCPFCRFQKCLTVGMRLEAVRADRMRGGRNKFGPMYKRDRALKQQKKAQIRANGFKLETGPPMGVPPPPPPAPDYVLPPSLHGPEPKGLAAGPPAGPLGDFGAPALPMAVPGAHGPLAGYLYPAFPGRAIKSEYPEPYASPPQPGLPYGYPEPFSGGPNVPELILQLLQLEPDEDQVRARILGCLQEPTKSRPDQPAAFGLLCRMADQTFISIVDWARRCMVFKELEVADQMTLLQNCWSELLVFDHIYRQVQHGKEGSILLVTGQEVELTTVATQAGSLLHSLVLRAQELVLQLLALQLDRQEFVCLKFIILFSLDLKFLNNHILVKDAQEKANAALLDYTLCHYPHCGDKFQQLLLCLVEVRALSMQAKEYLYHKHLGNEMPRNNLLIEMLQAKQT

Row | SMILES | inhibition [1] | inhibition [2] | inhibition [3] | inhibition [4]
1 | Cc1ccc(C)c(-c2cc(C(=O)N/N=C/c3cccnc3)c3ccccc3n2)c1 | 9.19% | 51.1% (active) | 44.9% (active) | 5.29%
2 | Cc1[nH]c2ccccc2c1/C=N/Nc1ccc([N+](=O)[O-])cc1 | -1.71% | 55.8% (active) | 56.5% (active) | -3.15%
3 | COc1ccc(OCCNC(=O)C2(C)CCN2Cc2ccc3ccccc3c2)cc1 (stereo unspecified) | 13.6% | 45.2% (active) | 43.2% (active) | 1.36%
4 | CCCOc1ccc2oc(=O)c3c(c2c1)CCCN3C(=O)CN1CCN(c2ncccn2)CC1 | 6.16% | 53.4% (active) | 55.7% (active) | -7.99%
5 | CC1(C(=O)NCc2ccco2)Cc2c(-c3ccccc3)ccnc2O1 (stereo unspecified) | 42% (active) | 36.3% | 59% (active) | 26.6%
6 | Cc1nn(CC(=O)Nc2ccc(N3CCOCC3)cc2)c(C)c1Cl | -2.18% | 44.3% (active) | 29.8% | -1.64%
7 | CN(C)S(=O)(=O)c1ccc(C(=O)NCc2ccc3[nH]c4c(c3c2)CCCC4)cc1 | 24.6% | 39.3% | 54.4% (active) | -9.28%
8 | CC(=O)Oc1ccc(N(C(C)=O)S(=O)(=O)c2ccccc2)c2ccccc12 | 13% | 31.6% | 34.9% | -3.17%
9 | S=C(NCc1ccccc1)Nc1ccncc1 | 9.38% | 37% | 47.3% (active) | 13.1%
10 | O=C(Nc1ccc(NC(=O)c2ccc([N+](=O)[O-])o2)cc1Cl)c1ccco1 | 19.6% | 59.8% (active) | 73% (active) | -20.2%
11 | CC(=O)c1ccc2c(c1)C1C=CCC1C(c1cc3c(cc1Br)OCO3)N2 (stereo unspecified) | 45.6% (active) | 50.3% (active) | 46.1% (active) | 16.9%
12 | COc1cc(C(=O)NN=Cc2ccc(N(C)C)cc2)cc(OC)c1OC | 37.3% (active) | 37.8% | 51.1% (active) | 22.3%
13 | COC(=O)c1ccc(NC(=O)CSc2nc3ncccc3[nH]2)cc1 | -4.1% | 50.8% (active) | 52.6% (active) | -13.4%
14 | O=C(Cn1ccc(=O)[nH]c1=O)c1ccc([N+](=O)[O-])o1 | 13.1% | 14.3% | 14.9% | -16.8%
15 | COc1ccc(CCNC(=O)COC(=O)C23CC4CC(CC(C4)C2)C3)cc1 | 17.5% | 57% (active) | 48.7% (active) | 1.82%
16 | COCc1cc(C)nc(SCC(=O)Nc2cc3c(cc2C#N)OCO3)c1C#N | -4.84% | 45.3% (active) | 47.2% (active) | -12.4%
17 | CC(NC(=O)CCl)c1ccccc1Br (stereo unspecified) | 23.9% | 60.2% (active) | 57.4% (active) | -27.4%
18 | Cc1cc(OCC(=O)Nc2nccs2)c2c(C)cc(=O)oc2c1 | 16.2% | 66.6% (active) | 55.3% (active) | -19.8%
19 | O=C(CSc1n[nH]c(-c2ccccc2)n1)Nc1ccc(N2CCOCC2)cc1 | 1.99% | 56.6% (active) | 49% (active) | -15.3%
20 | CC(=O)N1c2ccc(S(=O)(=O)N3CCC(C(=O)Nc4cccc(C)n4)CC3)cc2CC1C (stereo unspecified) | 18% | 57.1% (active) | 54.1% (active) | 51.9% (active)
21 | CN(C)c1ccc(C=c2c3ccccc3n3c2c2ccccc2[n+]3C)cc1 | 54.9% (active) | 107% (active) | 90.7% (active) | 91.7% (active)
22 | Cc1nc(C)c(-c2csc(Nc3cccnc3)n2)s1 | -12.1% | 41.5% (active) | 35.4% | -47.9%
23 | Cc1c(Cl)cccc1NC(=O)CS(=O)(=O)c1ccccc1 | 13.4% | 55.1% (active) | 55.5% (active) | -1.09%
24 | COc1ccc(-c2nn(C)c(=O)c3ccccc23)cc1NS(C)(=O)=O | 49.6% (active) | 53.6% (active) | 41.2% | -52.2%
25 | Cc1cc(Br)ccc1NC(=O)CSc1nnc(CN2CCOCC2)n1C | 15.4% | 47.8% (active) | 42.5% | 0.09%

Row | SMILES | inhibition [1] | inhibition [2] | inhibition [3] | inhibition [4]
26 | Cc1onc(-c2ccccc2Cl)c1C(=O)O/N=C(\N)c1ccc([N+](=O)[O-])o1 | 10.8% | 66.3% (active) | 62.5% (active) | -5.99%
27 | COc1cc2oc(-c3ccc(O)cc3)cc(=O)c2c(O)c1OC | 7% | 35.9% | 32.8% | -45.5%
28 | CC1Cc2ccccc2N1C1=CC(=O)CC(C)(C)C1 (stereo unspecified) | 21.4% | 55.3% (active) | 51.9% (active) | -3.44%
29 | O=C(COC(=O)C1CC(=O)N(Cc2ccccc2)C1)Nc1ccc2c(c1)OCO2 (stereo unspecified) | 6.45% | 50.9% (active) | 54.8% (active) | -9.97%
30 | O=C(COc1ccc(S(=O)(=O)N2CCCC2)cc1Cl)Nc1ccc2c(c1)OCO2 | 0.49% | 50.4% (active) | 37% | -9.34%
31 | COc1ccc(OC)c(CCNC(=O)C(C)n2nc(C)c3c(C)n(-c4ccc(C)cc4)nc3c2=O)c1 (stereo unspecified) | 15.2% | 64% (active) | 55.6% (active) | 51.2% (active)
32 | O=C(N/N=C/c1c[nH]c2ccccc12)c1[nH]c2ccc(Br)cc2c1-c1ccccc1 | 52.3% (active) | 38% | 57% (active) | 33.6% (active)
33 | CCc1ccccc1NC(=O)CSc1nnc([C@@H]2CCCN2C(=O)OC(C)(C)C)o1 | 16.4% | 50.5% (active) | 59% (active) | -8.78%
34 | Cc1cc([N+](=O)[O-])ccc1NCc1ccc2ccccc2c1 | 1.75% | 43.1% (active) | 38.8% | 2.64%
35 | COc1cccc(NC(=O)c2oc3ccccc3c2NC(=O)C2CC2)c1 | -5.29% | 50.6% (active) | 47.1% (active) | -8.83%
36 | Oc1ccc2ccccc2c1C=NCc1ccccc1 | 22.8% | 15.3% | 16.9% | 3.34%
37 | O=C(COc1ccc2c3c(c(=O)oc2c1)CCCC3)NCc1ccccn1 | 2.43% | 57.6% (active) | 56.7% (active) | -9.09%
38 | Cc1cc(NC(=O)C(Cl)Cl)cc2c1OCO2 | 10.4% | 59.2% (active) | 45.6% (active) | -10.1%
39 | CSc1nc(SCC(=O)NCc2ccco2)c2c3c(sc2n1)COC(C)(C)C3 | 6.43% | 54.7% (active) | 57.6% (active) | 3.39%
40 | CCOc1ccc(CCNC(=O)COC(=O)CSc2ccccc2C)cc1OCC | 2.02% | 49% (active) | 41% | 8.24%
41 | CC(=O)N1CCc2c(sc(NC(=O)Cc3ccc(F)cc3)c2C#N)C1 | 21.4% | 65.3% (active) | 57.6% (active) | -35.5%
42 | COc1ccc(CCNC(=O)CSc2ccc(NC(C)=O)cc2)cc1OC | 9.56% | 53.8% (active) | 53.4% (active) | -3.78%
43 | O=C(CCl)Nc1ccc2c(c1)OCO2 | 37.1% (active) | 60.3% (active) | 62.4% (active) | -14.7%
44 | O=C(Nc1ccc(Cc2ccncc2)cc1)c1cccc([N+](=O)[O-])c1 | -10.2% | 52.4% (active) | 51.9% (active) | 0.73%
45 | CCOc1ccc(NC(=O)CSc2nncc(=O)n2N)cc1 | 12.1% | 64.5% (active) | 43.6% (active) | -9.32%
46 | CCN1C(=O)c2cccc3c(NC(=O)c4ccc(S(=O)(=O)N(C)C)cc4)ccc1c23 | 39% (active) | 47.9% (active) | 46.2% (active) | -41.4%
47 | CC1=[N+](C)c2c(ccc3cccnc23)C1(C)C | 12.2% | 38.6% | 58.7% (active) | 29.2%
48 | NC(=O)CC[C@H](NC(=O)c1ccc(F)cc1)C(=O)OCC(=O)Nc1ccc(N2CCOCC2)cc1 | 0.81% | 57.5% (active) | 47.9% (active) | -8.19%
49 | ClCc1ncc(-c2ccc(Cl)cc2)o1 | 15.7% | 70% (active) | 62.7% (active) | -28.8%

— PubChem BioAssay
